# Experimental data published in the supplement of paper PMC6555819.
# How the values were obtained:
# Test in all cases: PBM binding z-score (relative to random genomic background probes); higher = stronger binding; sequences stand for … in GC…GCGATTGACAGCGTAGAATGAAGG
# [1] = test system: FXR:RXRa (NR concentration 270 nM, RXRa partner concentration 90 nM)
# In short: (§1)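 Custom Agilent 4×180K protein-binding microarrays carried double-stranded probes. Their 34-nt variable regions held direct-repeat seeds, single-nucleotide variants, half-site ablations and random human genomic background sequences. Arrays were incubated 1 h with ligand-free nuclear receptor dimers in PBS pH 7.4, 2% milk, 0.02% Triton X-100, 1 mM DTT, 0.2 mg/mL BSA and 0.4 mg/ml salmon testes DNA. Antibodies against each partner (one per run) detected binding, and scanned fluorescence was regression-normalized. Binding z-scores use random background probes as reference.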
# [2] = test system: LXRa:RXRa (NR concentration 270 nM, RXRa partner concentration 90 nM)
# In short: as §1
# [3] = test system: LXRa homodimer (NR concentration 270 nM)
# In short: as §1
# [4] = test system: LXRb:RXRa (NR concentration 270 nM, RXRa partner concentration 90 nM)
# In short: as §1
# [5] = test system: LXRb homodimer (NR concentration 270 nM)
# In short: as §1
# [6] = test system: PPARa:RXRa (NR concentration 270 nM, RXRa partner concentration 90 nM)
# In short: as §1
# [7] = test system: PPARg:RXRa (NR concentration 180 nM, RXRa partner concentration 90 nM)
# In short: as §1
# [8] = test system: PPARg:RXRa 270nM:90nM, anti-RXR (NR concentration 270 nM, RXRa partner concentration 90 nM)
# In short: as §1
# [9] = test system: PPARg:RXRa 30nM:10nM, anti-RXR (NR concentration 30 nM, RXRa partner concentration 10 nM)
# In short: as §1
# [10] = test system: PPARg:RXRa 90nM:30nM, anti-RXR (NR concentration 90 nM, RXRa partner concentration 30 nM)
# In short: as §1
# [11] = test system: PPARg:RXRa DBDmut IVT, anti-RXR (DBD mutation: RXRa K156A/R161A, NR concentration 270 nM, RXRa partner concentration 90 nM)
# In short: as §1
# [12] = test system: PPARg:RXRa IVT, anti-PPARg (NR concentration 270 nM, RXRa partner concentration 90 nM)
# In short: as §1
# [13] = test system: PPARg DBDmut:RXRa IVT, anti-PPARg (DBD mutation: PPARg1 K132A/R137A, NR concentration 270 nM, RXRa partner concentration 90 nM)
# In short: as §1
# [14] = test system: PPARg DBDmut IVT, anti-PPARg (DBD mutation: PPARg1 K132A/R137A, NR concentration 270 nM)
# In short: as §1
# [15] = test system: PPARg homodimer (NR concentration 180 nM)
# In short: as §1
# [16] = test system: PXR:RXRa (NR concentration 270 nM, RXRa partner concentration 90 nM)
# In short: as §1
# [17] = test system: PXR homodimer (NR concentration 270 nM)
# In short: as §1
# [18] = test system: RARa:RXR (NR concentration 270 nM, RXRa partner concentration 90 nM)
# In short: as §1
# [19] = test system: RARa homodimer (NR concentration 270 nM)
# In short: as §1
# [20] = test system: RARb:RXRa (NR concentration 270 nM, RXRa partner concentration 90 nM)
# In short: as §1
Sequence,PBM binding z-score [1],PBM binding z-score [2],PBM binding z-score [3],PBM binding z-score [4],PBM binding z-score [5],PBM binding z-score [6],PBM binding z-score [7],PBM binding z-score [8],PBM binding z-score [9],PBM binding z-score [10],PBM binding z-score [11],PBM binding z-score [12],PBM binding z-score [13],PBM binding z-score [14],PBM binding z-score [15],PBM binding z-score [16],PBM binding z-score [17],PBM binding z-score [18],PBM binding z-score [19],PBM binding z-score [20]
TTACCAAGGTGAGCTGAGGTCTTTGATCCAACTC,-0.159,0.0694,-0.392,-0.341,-1.02,0.662,-0.133,0.0949,-0.176,-0.0349,0.776,1.72,-0.073,-0.0335,-0.466,2,-0.613,2.56,-0.713,1.17
GGAACGAGGGCATTCGAGATGATAGCATGGCGAT,0.866,0.444,-0.191,-0.035,-0.591,1.38,1.36,0.68,0.253,0.521,2.56,2.34,-0.145,-0.476,-0.199,0.623,0.0214,0.232,-0.236,1.72
TCGAGTAGGTTACCAATGCGGCATTCAGCTTTCT,0.106,0.532,-0.94,0.215,-0.704,0.883,0.206,1.1,1.23,1.24,3.59,2.67,-0.407,-1.16,-0.385,-0.209,-1.01,-0.26,-0.774,0.646
CGTCCAGGGTCAATGCTAGGTCAGTGAAAGCATT,6.33,5.16,0.988,4.06,-0.00452,5.61,4.11,4.59,1.57,3.18,1.7,3.15,-0.224,0.0209,3.59,4.54,-0.194,6.03,0.75,4.82
CAAACTAGGCCAAGAGGTCAAAGTCCGCTTCCCG,5.17,5.51,4.77,4.72,1.13,5.68,6.86,6.66,5.68,6.63,6.71,6.57,1.38,0.62,2.87,5.62,1.75,6.34,1.51,4.2
TATACAGGGCCAAAGGCCAGAGTACGAATGTCGA,0.18,0.14,-0.21,-0.197,0.431,1.38,4.12,4.61,2.62,4.32,-0.282,1.6,0.275,-0.0589,0.362,-0.0978,-0.0965,0.479,-0.305,1.53
ACTAGCAGGCCAAGGTTCACTCAAGATTAGTCCG,0.739,1.16,0.631,1.04,-0.0506,2.89,5.16,6.08,5.04,6.29,1.19,2.08,-0.0687,-0.0109,0.515,1.36,0.191,1.35,0.0605,1.62
CCGACTGGGGCAGAAAGGTGACCATACCATCCGG,-0.198,-0.194,-0.391,-0.267,-1.39,0.838,1.34,1.98,-0.273,1.32,1.97,2.21,-0.413,-1.14,0.473,-0.192,-0.34,0.197,-0.0337,1.19
TGAATGAGGTTATAATATCAGGGAACGTTGCAAA,1.4,1.31,0.0955,1.38,0.0343,2.68,1.29,1.62,0.724,1.25,0.771,1.75,1.25,0.939,0.756,1.08,0.111,1.59,0.0682,1.08
GCTGCTAGGTCGGGTTGGTCAGCTAACGGGTACG,-0.105,-0.0902,-0.312,-0.21,-0.573,-0.124,-0.576,-0.344,-0.825,-0.553,0.38,0.339,-1.51,-0.0499,-0.349,-0.0179,-0.16,-0.157,-1.16,1.16
ATCTCTAGGTGACCAAGTTCAGTGAATGCCGAAC,0.185,0.357,0.0777,0.467,0.278,1.9,1.99,1.7,0.308,1.05,5.31,4.76,1.66,1.14,0.611,2.17,1.7,0.763,-0.118,1.7
GCTAGCTGGTCAGTAAAAGGTCACACACCGGTCG,3.2,4.47,4.35,3.88,0.195,4.21,2.43,4.13,1.46,3.75,0.546,2.35,0.0238,-0.213,5.71,5.04,0.209,6.16,2.36,4.23
CGTCCAAGGTCATAGGAAGTCAGTGAAGACAGAT,6.83,5.5,1.21,3.9,0.55,5.43,4.4,4.99,1.57,3.64,3.11,3.4,0.667,-0.147,2.75,3.99,0.915,4.28,0.466,4.81
ATCGAAAGGTCGACGAAGTGAGTATACACCGTTT,3.64,2.87,-0.00377,2.49,0.429,3.98,2.23,2.51,0.7,1.46,0.569,1.5,1.34,0.821,1.08,2.28,-0.00563,2.81,-0.0339,3.71
TTTTGTAGATCAGCAGGTTAAGAAAGCTGGCCAA,-0.421,-0.315,-0.236,0.141,-0.319,0.634,-0.106,0.922,0.508,0.797,0.508,1.04,-0.105,0.632,0.357,0.0195,-0.117,0.084,0.0423,0.0903
